The list is not random: actives were taken first. Their share in the collection is about 6.1%.
D1 PAM: enhances dopamine response at the human D1 receptor. hit rate 0.036% among 360,000. AID 504651. P21728. potentiation, % at 10 µM. HEK293 TREx D1 cells, calcium flux, dopamine EC20 potentiation; in the data active = potentiation above about 30%; note: 0% is about no effect
DRD3 antagonist: blocks the human D3 dopamine receptor; P35462; D3R cells, DiscoveRx beta-arrestin luminescence, antagonist mode; hits give low values; max response, negative = inhibition, %; hit rate 2.5% among 360,000; AID 652054; in the data active = max response below about -50%; inconclusive = no clear call, values can overlap the other calls; note: % is set by controls: 0 for no effect and ±100 for the full control effect
Target sequence (P35462 whole entry, looked up): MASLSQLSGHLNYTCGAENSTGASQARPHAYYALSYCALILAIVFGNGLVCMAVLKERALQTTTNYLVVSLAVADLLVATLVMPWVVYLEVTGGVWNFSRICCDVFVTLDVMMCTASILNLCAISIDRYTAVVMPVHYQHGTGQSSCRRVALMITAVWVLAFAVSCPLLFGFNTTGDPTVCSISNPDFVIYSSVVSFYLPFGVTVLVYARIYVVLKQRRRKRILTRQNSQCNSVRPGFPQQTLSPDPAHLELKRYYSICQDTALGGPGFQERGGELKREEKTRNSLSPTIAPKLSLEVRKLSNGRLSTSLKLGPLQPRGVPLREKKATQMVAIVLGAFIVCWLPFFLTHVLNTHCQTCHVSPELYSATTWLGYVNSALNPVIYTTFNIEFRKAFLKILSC
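Cells expressing the human receptor were seeded at 1500 cells/well, incubated overnight at 37 degrees C in 5% CO2, then exposed to library compounds with dopamine controls for 90 minutes at 37 degrees C before luminescent detection.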
D1 agonist: activates the human D1 dopamine receptor; HEK293 T-REx D1 cells, calcium flux, agonist mode; activation, % at 2 µM; hit rate 1% among 360,000; AID 504660; in the data active = activation above about 30%; note: 0% is about no effect
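Inducible HEK293 T-REx D1 cells, force-coupled to calcium signalling, were plated at 4000 cells/well with tetracycline and held overnight at 30 C. After no-wash calcium dye loading, compound-evoked calcium rise over 180 s flagged agonists.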
D1 antagonist: blocks dopamine activation of the human D1 receptor | P21728 | HEK293 TREx D1 cells, calcium flux, dopamine EC80; hits give low values | activity change, negative = inhibition, % at 10 µM | hit rate 3.2% among 360,000 | AID 504652; in the data active = activity change below about -30%; note: % is set by controls: 0 for no effect and ±100 for the full control effect
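Calcium flux readout: force-coupled, inducible Hek293 Trex D1 line, cells induced overnight at 30 C with tetracycline, dye-loaded 30–90 min at RT. Antagonism scored against EC80 dopamine challenge given 180 s after compound.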
D3 ag: activates the human D3 dopamine receptor | P35462 | D3R DiscoveRx beta-arrestin cells, luminescence, 90 min | max activation, % | hit rate 0.58% among 410,000; in the data active = max activation above about 30%; note: 0% is about no effect
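Agonist-mode cell screen: cells plated at 1500/well and incubated overnight at 37 °C, then exposed to library compounds for 90 min at 37 °C. Detection reagent was added for 30–60 min at room temperature, and luminescence was read.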
Active calls of the source: *; ? = inconclusive; · = not tested or not shown; ! = repeats disagree.

SMILES	D1 PAM	DRD3 antagonist	D1 agonist	D1 antagonist	D3 ag
O=C(C1CCCO1)N1CCN(S(=O)(=O)c2ccc(Cl)cc2)CC1 (configuration not stated)	-8.8	4.1	2.9	-47.1*	3.4
Cc1ccc(NC(=O)Cn2cc(C(=O)c3cccs3)c3ccccc32)cc1C	-4.8	·	6.9	1.5	8.2
COc1cccc(/C=N/Nc2ncnc3scc(-c4ccccc4)c23)c1OC	-5.2	41.6	1.9	-4.4	36.1*
COCCNCC(O)CON=C1c2ccccc2-c2ccccc21 (configuration not stated)	-3.0	-0.6	7.1	3.1	-10.4
CN(C)CCNC(=O)C(=O)NCC(c1cccnc1)N1CCN(c2ccc(F)cc2)CC1 (configuration not stated)	2.6	·	-1.2	-2.3	4.3
COC(=O)c1ccc(OC)c(Cn2c(=O)n(-c3cccc(Cl)c3)c(=O)c3c2c2cc(C)ccc2n3C)c1	0.6	·	1.4	-1.0	1.9
COc1cc(C(C)=O)ccc1OCC(O)CN1CCN(c2ccccn2)CC1 (configuration not stated)	2.6	7.5	2.9	0.9	77.9*
O=C(NCc1ccccc1)c1ccc(C2SCC(=O)N2Cc2ccccc2)cc1 (configuration not stated)	-4.7	-5.8	34.1*	-0.2	-1.3
CC(C)(C)NC(=O)[C@H]1CC[C@H]2[C@@H]3CC=C4C=C(C(=O)O)CC[C@]4(C)[C@H]3CC[C@]12C	·	·	·	·	-3.3
O=C(Nc1ccn(Cc2ccccc2F)n1)c1ccc(COc2ccc(Br)cc2)cc1	-10.2	13.6	51.5*	-53.9*	-4.2
Cc1cc(C(=O)O)ccc1-c1ccc(/C=C2\SC(=O)N(CC(=O)Nc3ccc4c(c3)OCO4)C2=O)o1	-3.0	·	43.1*	-14.8	·
COC(=O)C1=C(C)N(Cc2ccccc2)C(=NCc2ccc(OC)cc2)N[C@H]1c1ccccc1	-4.5	-54.3*	25.2	-9.7	-39.7
O=C(NCC(O)CO)c1c(I)c(C(=O)NCC(O)CO)c(I)c(N(CCO)C(=O)CO)c1I (configuration not stated)	·	·	·	·	7.7
CCOCC(=O)Nc1nnc(C2CCCCC2)s1	-6.7	-7.9	-2.0	-35.8*	-4.5
Cc1cccc(NC(=O)C(=O)NCC(c2cccnc2)N2CCN(Cc3ccccc3)CC2)c1 (configuration not stated)	-2.6	·	1.3	9.8	-18.9
CN1CCC(C2(O)c3ccccc3CCc3ccccc32)CC1	-4.2	-15.8	13.2	-29.7	-43.7
COc1ccc(NC(=O)CC2Oc3ccc(C)cc3NC2=O)cc1Cl (configuration not stated)	-1.9	·	3.4	-1.3	-8.5
Cc1cc(C=O)c(C)n1-c1ccc(Oc2ccc([N+](=O)[O-])cn2)cc1	-2.6	-4.6	22.4	-53.2*	-0.1
O=C(CCSCc1cnn(-c2ccccc2)c1-n1cccc1)NCc1ccccc1Cl	-2.0	·	-0.6	-1.1	-9.8
CN1[C@@H](CC(=O)c2ccccc2)CCC[C@H]1C[C@H](O)c1ccccc1	-4.6	-74.8*	8.1	-8.7	-91.0
CCOc1ccc(OCCC(=O)N(CC)CC(=O)Nc2ccccc2OC)cc1	·	0.7	·	·	31.0*
O=C(COc1ccc(Cl)cc1)Nc1sc2c(c1C(=O)Nc1cccc(Cl)c1)CCCC2	0.8	·	-0.3	-4.5	2.6
CC(C)(C)OC(=O)NCCCCCNC(=O)c1nc[nH]c1C(=O)N1CCc2ccccc2C1	·	79.6	·	·	38.3*
COc1ccccc1-c1cc2nc(C)c(CCC(=O)NCc3cccc(Cl)c3)c(C)n2n1	-5.2	·	5.5	2.0	-1.9
CCc1ccc2[nH]c(O)c(N=NC3=NC(=O)CS3)c2c1	-3.1	-5.7	0.0	10.6	-4.5
SMILES	D1 PAM	DRD3 antagonist	D1 agonist	D1 antagonist	D3 ag
O=C(NCCCN1CCN(c2ccccc2F)CC1)C1COc2ccccc2C1 (configuration not stated)	-4.5	·	5.6	-34.4*	12.6
CCc1nc2c(OCCC3CCCCC3)cccn2c1N(C=O)Cc1ccc(OC)cc1	·	-76.7*	·	·	-12.2
O=C(O)c1ccc(-n2c(-c3ccc(Br)cc3)n[nH]c2=S)cc1	-7.9	-88.9*	1.8	-1.7	4.7
CCN1CCN(CCCNC(=O)c2cc3c(s2)-c2ccccc2OC3)CC1	-12.6	?	-0.1	41.3	-19.2
CCOC(=O)[C@H](CCc1ccccc1)N[C@@H](C)C(=O)N1CCC[C@@H]1C(=O)O	-1.2	18.0	-2.3	-5.8	74.2*
COc1cccc(CNC(=O)CCc2c(C)nc3c4c(C)cc(C)nc4nn3c2C)c1	-2.7	·	-1.9	-1.4	-14.2
Cc1cc2oc(=O)cc(CN3CCC(C)CC3)c2c(C)c1Cl	10.4	20.6	2.0	1.0	0.1
COc1ccc(C(=O)CN2CCN(S(=O)(=O)c3ccc(F)cc3)CC2)cc1	-4.5	·	3.4	-30.2*	-14.0
CC1CCN(CC(O)COC2CCC(C(C)(C)C)CC2)CC1 (configuration not stated)	2.3	-55.6*	24.4	3.1	-16.0
C/C(=N\NC(=O)C(c1ccccc1)c1ccccc1)c1ccccn1	0.0	-75.7*	8.1	-20.9	-22.3
CCCC(=O)Oc1c(Sc2ccc(Cl)cc2)c(C)nn1-c1ccccc1	2.5	·	-0.6	2.1	-9.2
O=C(O)CC1SC(=Nc2ccc(O)cc2)NC1=O (configuration not stated)	0.3	-18.7	2.7	-31.1*	-24.8
CC1CCN(S(=O)(=O)c2ccc3c(ccn3CC(=O)NCc3ccccc3F)c2)CC1	-0.7	·	9.3	-10.3	-14.2
Cc1ccc2nc(SCC(=O)NCc3ccc(S(N)(=O)=O)cc3)[nH]c2c1	-2.2	8.1	13.8	14.6	6.2
COc1ccc2c(CN3CCN(Cc4ccccc4)CC3)cc(=O)oc2c1	·	-68.1*	·	·	-20.0
CC1CCc2sc(C(=O)NCC(C)(C)N3CCOCC3)cc2C1 (configuration not stated)	-1.9	8.1	2.7	-68.0*	-11.1
O=C(NCC1CCN(Cc2cccc(Cl)c2)CC1)Nc1ccc(F)c(Cl)c1	-4.0	·	21.5	-5.6	-3.9
Cc1noc(C)c1COC(=O)c1cccnc1Cl	-3.2	4.5	4.1	-33.7*	-0.2
C=CCC(CC=C)(CNC(=O)C(=O)Nc1ccc(C(=O)OCC)cc1)c1ccccc1	-1.5	·	15.0	4.9	5.0
Cc1noc2c1C(c1ccc(N(C)C)cc1)C1=C(CC(C)(C)CC1=O)N2 (configuration not stated)	6.5	-78.2*	-0.3	4.7	2.2
CC(C)(C)CC(=O)Nc1nnc(SCC(=O)Nc2ccccc2F)s1	-6.7	-19.3	0.9	-39.8*	-0.9
CN(C)c1ccc(O)c2c1CC1CC3[C@@H](N(C)C)C(=O)C(C(N)=O)=C(O)[C@]3(O)C(=O)C1=C2O (some centres not stated)	2.1	-8.3	-0.6	-6.8	3.9
CCN(CC)S(=O)(=O)c1ccc2nc(NC(=O)c3cccs3)sc2c1	14.7	-56.3*	10.4	-0.7	-6.6

High-throughput results as filed in PubChem.
